“And” between values parts separate entries of the source, which are not always exact repeats. Identical values can stand only once. About 83,000 compounds went through this panel and 20% of them were active in at least one assay; those are over-represented in the sample as a whole.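 96-well plates, one dose, 48 hours. Percent growth reported; active if below 10.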 The source made the active and inactive calls. Where a SMILES comes first, the peptide text is derived from it. [ ]: non-standard residue; d: D form. ξ: configuration not given here. ξV = CC(C)C(N)C(=O)O
Each compound was assayed on SK-MEL-5 melanoma (assay: NCI-60 one-dose screen, 48 h (100 = growth as untreated, 0 = no growth, -100 = all killed)). Details: 0.0025 µM.
Protocol: Growth inhibition of the SK-MEL-5 human tumor cell line is measured as a screen for anti-cancer activity. Cells are grown in 96 well plates and exposed to the test compound for 48 hours. Compounds are tested at a single concentration, which is 10^-5 M for most compounds. The reported endpoint is percent growth (GI% or GIPRCNT), where numbers from 0 - 100% represent growth inhibition, and numbers from -100% - 0 represent cell death. For example, a value of 40 represents 60% growth inhibition. A value of 0 means no net growth occurred over the course of the experiment. A value of -40 indicates 40% of cells at the beginning of the experiment died by the end of the experiment. A value of -100 means all cells are dead at the end of the experiment.
NCI-60 Human Tumor Cell Lines Screen was performed using the standard one-dose NCI protocol, which is described in more detail at https://dtp.cancer.gov/discovery_development/nci-60/default.htm.
Compounds with GIPRCNT values below 10 were considered active. Activity score was based on GIPRCNT using the following formula: […]
Score is 0 for GIPRCNT values of 100 or above, 50 for GIPRCNT values of 0, and 100 for GIPRCNT values of -100.

Row | Compound | growth
1 | COc1cccc2c1C(=O)c1c(O)c3c(c(O)c1C2=O)C[C@@](O)(C(=O)CO)C[C@@H]3OC1CC(N)C(O)C(C)O1 (stereo not given in full) | 93.2% (inactive)

Same assay, conditions: 10 µM

Row | Compound | growth
2 | COc1cccc2c1C(=O)c1c(O)c3c(c(O)c1C2=O)C[C@@](O)(C(=O)CO)C[C@@H]3OC1CC(N)C(O)C(C)O1 (stereo not given in full) | -85.1% (active)
3 | O=c1ccn(C2CC(O)C(COC(c3ccccc3)(c3ccccc3)c3ccccc3)O2)c(=O)[nH]1 (stereo not given) | 93.3% (inactive)

Same assay, conditions: 10 µM unless noted

Row | Compound | growth
4 | CCCCCCCCCCSC(=N)N | 50.7% (inactive)
5 | CSC1SCC2C(=O)N(C)C(C(C)C)C(=O)OCC(NC(=O)c3cnc4ccccc4n3)C(=O)NC(C)C(=O)N(C)C1C(=O)N(C)C(C(C)C)C(=O)OCC(NC(=O)c1cnc3ccccc3n1)C(=O)NC(C)C(=O)N2C (stereo not given) | -73.1% (active)
6 | CCN(CC)c1ccc(NC(C(=O)c2ccccc2)c2ccccc2)cc1 (stereo not given) | 78.8% (inactive)
7 | Clc1cc(Cl)c(Cl)nn1 | 103% (inactive)
8 | O=C(/C=C/c1cccnc1)c1ccccc1 | 103% (inactive)
9 | O=C(C(=Cc1ccccc1)C(=O)c1ccccc1)c1ccccc1 | 66.6% (inactive) and 94.4% (inactive)
10 | CCCCCC(C)c1ccc(O)c(C)c1 (stereo not given) | 104% (inactive)
11 | O=C(Nc1ccc(C(=O)O)c(O)c1)c1ccccc1 | 107% (inactive) and 106% (inactive)
12 | CS(=O)(=O)OC1CC(n2ccc(=O)[nH]c2=O)OC1COC(c1ccccc1)(c1ccccc1)c1ccccc1 (stereo not given) | 101% (inactive)
13 | COC(=O)C1C(O)C(C)C(O)C(C)C=C(C)C2=C3C(=C(C)C(=O)c4c(O)c(c(C)c(OC(C)=O)c43)NC(=O)C(C)=C/C=C\C(C)C(O)C(C)C1O)OCO2 (stereo not given) | 110% (inactive)
14 | COC(=O)C1=COC(C)C2C[n+]3ccc4c([nH]c5ccccc54)c3CC12 (stereo not given) | 100% (inactive) and 93.6% (inactive)
15 | NC1=C(Cl)C(=O)c2ccccc2C1=O | -80.8% (active)
16 | CCC(C)(C)c1cc(O)c(C(C)(C)CC)cc1O | 22.8% (inactive)
17 | CC(C)(C)CC(C)(C)c1ccc(OCCO)cc1 | 119% (inactive)
18 | OCC(O)C(O)C(O)C(/C=N/Nc1ccccc1)=N/Nc1ccccc1 (stereo not given) | 86.8% (inactive)
19 | Nc1ccc2cc3ccc(N)cc3nc2c1 | 105% (inactive) and -3.97% (active)
20 | COC1OCC(O)C(O)C1O (stereo not given) | 101% (inactive)
21 | CCO/C=C1\SC(=S)N(c2cccc(O)c2)C1=O | 99.4% (inactive)

Row | Compound | growth
22 | CN(C)C(=S)SC(=S)N(C)C | 92.9% (inactive) and 99% (inactive)
23 | Cc1cc(NS(=O)(=O)c2ccc(N=Nc3cc(N=Nc4ccc(S(=O)(=O)Nc5cc(C)nc(C)n5)cc4)c4c(NC(=O)C(Cl)Cl)cccc4c3OC(=O)C(Cl)Cl)cc2)nc(C)n1 (tested in a mixture with another compound) | 96.9% (inactive) and 87.6% (inactive)
24 | Nc1nc(=S)c2ncn(C3OC(CO)C(O)C3O)c2[nH]1 (stereo not given) | 116% (inactive) and 22.7% (inactive)
25 | COc1cccc2c1C(=O)c1c(O)c3c(c(O)c1C2=O)C[C@@](O)(C(C)=O)C[C@@H]3OC1CC(N)C(O)C(C)O1 (stereo not given in full) | -90.5% (active)
26 | CC(C)C(NC(=O)CN)C(=O)O (stereo not given) (H-Gly-[ξV]-OH) | 104% (inactive) and 102% (inactive)
27 | CCCCCCCCCCCCCCCCCCOCC(COP(=O)([O-])OCC[N+](C)(C)C)OC (stereo not given) | 62.5% (inactive)
28 | NNc1c2ccccc2nc2ccccc12 | 22% (inactive)
29 | COc1ccc(CC(=O)c2ccc(O)cc2O)cc1 | 103% (inactive)
30 | OCC1OC(n2cnc3c(=S)nc[nH]c32)C(O)C1O (stereo not given) | 102% (inactive) and 80.9% (inactive)
31 | Cc1nc(N=C(N)N)nc2ccc3ccccc3c12 | 2.88% (active)
32 | NNc1ccc2ccccc2c1 | 89.3% (inactive) and 87.6% (inactive)
33 | NC(=O)SCC(=O)NNc1ccccc1 | 103% (inactive)
34 | CCCC1CCC(=C2C(=O)CCC2=O)O1 (stereo not given) | 88.6% (inactive) and 102% (inactive)
35 | Cc1cc(O)c(C(C)C)cc1Cl | 103% (inactive)
36 | O=C(/C=C/c1ccccn1)c1ccccc1 | 74.7% (inactive)
37 | O=[N+]([O-])C1=C(c2ccccc2)SC=C(c2ccccc2)S1 | 87% (inactive)
38 | CCN1/C(=C/C=C/C=C/c2sc3ccccc3[n+]2CC)Sc2ccccc21 | -95.4% (active)
39 | Clc1ccc(/C=C/c2ccccn2)c(Cl)c1 | 81.6% (inactive)

Same assay, conditions: 100 µM

Row | Compound | growth
40 | O=c1ccn(C2CC(O)C(COC(c3ccccc3)(c3ccccc3)c3ccccc3)O2)c(=O)[nH]1 (stereo not given) | 32.2% (inactive)

— PubChem BioAssay (NCI)
